KDM5B inh = inhibitors of human KDM5B histone demethylase | Potency, µM (doses to about 57.7 µM), actives largely listed as inhibitors | 2.6% of 220,000 active | Q9UGL1 | KDM5B demethylase, FDH-coupled NADH fluorescence (FDH is formaldehyde dehydrogenase); active = well fitted inhibition curve with a large enough effect; note: 0% is about no effect; nearly all actives have a fitted effect of over 70% in size
Target sequence (Q9UGL1 whole entry, looked up): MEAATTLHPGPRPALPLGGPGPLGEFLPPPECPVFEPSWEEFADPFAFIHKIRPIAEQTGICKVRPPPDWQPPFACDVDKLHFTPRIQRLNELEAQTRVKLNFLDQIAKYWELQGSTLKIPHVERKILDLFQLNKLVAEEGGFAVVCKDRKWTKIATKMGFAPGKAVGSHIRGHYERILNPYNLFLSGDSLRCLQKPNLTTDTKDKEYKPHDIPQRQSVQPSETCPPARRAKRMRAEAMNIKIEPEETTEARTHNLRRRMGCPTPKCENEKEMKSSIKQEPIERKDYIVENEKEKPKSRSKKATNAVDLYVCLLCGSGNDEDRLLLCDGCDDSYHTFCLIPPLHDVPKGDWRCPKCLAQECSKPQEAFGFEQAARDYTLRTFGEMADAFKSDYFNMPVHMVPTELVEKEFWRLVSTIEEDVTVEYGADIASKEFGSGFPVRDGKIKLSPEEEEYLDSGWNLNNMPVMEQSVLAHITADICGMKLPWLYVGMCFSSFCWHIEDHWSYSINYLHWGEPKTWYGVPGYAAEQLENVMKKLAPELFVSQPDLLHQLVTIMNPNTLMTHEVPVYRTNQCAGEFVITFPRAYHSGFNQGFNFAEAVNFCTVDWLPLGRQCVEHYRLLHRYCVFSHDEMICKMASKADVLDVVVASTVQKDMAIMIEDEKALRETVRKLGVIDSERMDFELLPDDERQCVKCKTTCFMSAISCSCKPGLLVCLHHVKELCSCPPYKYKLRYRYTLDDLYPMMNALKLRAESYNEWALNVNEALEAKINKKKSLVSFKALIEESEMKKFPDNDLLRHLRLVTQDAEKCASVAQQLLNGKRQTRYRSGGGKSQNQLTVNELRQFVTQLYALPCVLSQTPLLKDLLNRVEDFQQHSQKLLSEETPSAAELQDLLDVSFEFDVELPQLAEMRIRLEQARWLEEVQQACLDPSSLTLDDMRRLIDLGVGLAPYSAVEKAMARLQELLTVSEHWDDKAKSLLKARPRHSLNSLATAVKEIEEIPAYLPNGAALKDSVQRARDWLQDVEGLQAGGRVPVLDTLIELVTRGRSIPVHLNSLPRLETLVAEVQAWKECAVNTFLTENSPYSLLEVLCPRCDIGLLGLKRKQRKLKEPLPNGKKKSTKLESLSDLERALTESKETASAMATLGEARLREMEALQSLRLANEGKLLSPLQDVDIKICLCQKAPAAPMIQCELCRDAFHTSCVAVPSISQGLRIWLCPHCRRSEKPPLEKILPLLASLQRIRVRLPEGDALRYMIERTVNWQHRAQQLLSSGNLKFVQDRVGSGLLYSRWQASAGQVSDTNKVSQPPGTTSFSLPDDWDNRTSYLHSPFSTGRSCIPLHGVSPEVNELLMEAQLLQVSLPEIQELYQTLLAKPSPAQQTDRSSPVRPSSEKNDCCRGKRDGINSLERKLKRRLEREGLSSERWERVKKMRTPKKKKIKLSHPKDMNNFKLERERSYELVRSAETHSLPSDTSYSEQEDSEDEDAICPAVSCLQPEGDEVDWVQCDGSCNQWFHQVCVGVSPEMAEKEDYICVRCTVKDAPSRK
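Inhibition is measured as reduced NADH fluorescence generation from FDH coupling to formaldehyde release. Truncated KDM5BΔAP at 200 nM final acts on H3K4me3 peptide (12.5 µM in substrate mix) in pH 7.5 HEPES buffer with Tween-20, 30 min, room temperature.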
* marks the source's active call; other numbers are inactive results; i = inactive. The full list was thinned out, with hits kept by preference. Potency is the fitted concentration of half-maximal effect.

SMILES	KDM5B inh
CCNC(=O)N(C1CC1)C1CCOC2(CCN(C(=O)CCc3cccc(OC)c3)CC2)C1 (stereo not given)	i
CC(C(=O)c1c[nH]c2ccccc12)N1CCC(C(=O)N2CCCCCC2)CC1 (stereo not given)	i
O=C(COc1ccccc1)N[C@H]1[C@H](O)[C@H](O)C[C@@H]1c1ccc(N2CCOCC2)nc1	32µM*
O=C1CCCCCN1C1CCN(Cc2cccc3ccccc23)CC1	i
CC(C)(C)c1ccc(C(CNC(=O)c2cc(-c3cccs3)on2)N2CCOCC2)cc1 (stereo not given)	i
Cc1cc(C)c(CNC(=O)c2nc(-c3ccccc3)cc3[nH]ccc23)c(=O)[nH]1	i
O=C(NCc1ccc(F)cc1)c1nc(-c2cccc(C(F)(F)F)c2)c2cnccn12	28µM*
CN(C)c1ccc2ncc(Nc3ccccc3)n2n1	i
CN(C)c1ccc(NC(=O)CSc2ccc(F)cc2)cc1	i
CC[C@H]1CN(C(=O)c2ccc(F)cc2)CC[C@H]1CC(=O)NCCOC	i
Cc1noc(C)c1-c1cc2c(cc(C)n2C)c(-c2cccc(CO)c2)n1	i
CC(=O)N(c1nc(COc2ccccc2C(N)=O)cs1)c1ccc(C)cc1C	i
COc1cccc(NC(=O)CN2CCN(c3nc(-c4ccco4)c4c(c3C#N)CCC4)CC2)c1	i
Cn1cc(-c2ccc(O)c(F)c2)c2nc(COc3ccc(Cl)cc3)cn2c1=O	20µM*
COc1ccc(C(=O)N2CCCC3(C2)C(=NC2CCCC2)NC(=O)N3c2cccnc2)cc1 (stereo not given)	i
Cc1ccc(-n2nc(C)c([C@H]3C=C[C@@H](OC(=O)Nc4ccc(C(C)C)cc4)C3)c2C)cc1Cl	i
O=C(Cn1ccn2nc3c(c2c1=O)CCCC3)NCc1ccccc1	25µM*
COc1ccc(OC)c(CN2CCC3(CC2)OC(=O)N(Cc2cccnc2)C3(C)c2ccccc2)c1 (stereo not given)	i
O=C(c1ccccc1)N1CCSc2ccc(Cl)cc21	i
COCCn1c(C)c(C)c(S(=O)(=O)c2ccccc2)c1NC(=O)c1ccc(OC)cc1	i
Cc1cc(Cl)ccc1NC(=O)CSc1nc2cc([N+](=O)[O-])ccc2o1	i
O=C(CCc1nnc2ccc(NCc3ccc(Cl)cc3)nn12)NCc1ccc(Cl)cc1	i
O=C(NCc1ccc2c(c1)OCO2)c1ccc(-c2ccc(N3CCSCC3)nc2)cc1	28µM*
COc1ccc(CC(=O)Nc2ccc(OC)c3ncccc23)cc1	i
COc1ccc(-c2ccc3nnc(CNC(=O)Cc4cccc(OC)c4)n3n2)cc1	25µM*
SMILES	KDM5B inh
Cc1ccc(C(=O)NCC(C)C)cc1C	i
CCN(CC)c1ncc(C=O)s1	i
Cc1cc(=O)oc2cc(OC(=O)C(C)Oc3ccccc3Cl)ccc12 (stereo not given)	i
COc1ccc(-c2nc(C)c(C)cc2C#N)c2cccnc12	32µM*
CC(C)NC(=O)c1cc2c(=O)n3ccccc3nc2s1	i
CCOC(=O)c1c(NC(=O)Cn2nnc(-c3ccccc3)n2)sc(C)c1CC	i
CC1=C[C@@H](CNS(=O)(=O)c2cccs2)[C@H](C(C)C)C[C@H]1CC(=O)NCCN1CCOCC1	i
O=C(NC1CCN(Cc2ccccc2)CC1)c1cc2n(n1)CC(c1ccc(Cl)cc1)OC2 (stereo not given)	i
Cc1nc(CNC(=O)c2cn[nH]c2-c2ccccc2)cc(=O)[nH]1	i
Cc1c(C(=O)N2CCOC(CCCC(C)C)C2)cnc2cc(=O)[nH]n12 (stereo not given)	i
O=C(NCc1ccc(F)cc1)c1nc(-c2cccc(F)c2)c2cnccn12	i
Cc1noc(C)c1-c1cc2c(cc(C)n2C)c(N2CCN(c3ccccn3)CC2)n1	32µM*
Cc1cc2[nH]cnc2c(NC(=O)CCc2cc3n(n2)CCNC3)c1C	i
CCO[C@H]1CN(C(=O)c2nc3ccccc3[nH]c2=O)C[C@@H]1O	25µM*
CCc1nn2c(-c3ccco3)ccnc2c1-c1ccc(F)cc1	i
Cc1cc(C(F)(F)F)c(C#N)c(SCCc2ccccc2)n1	i
Cc1cccc(CNC(=O)c2c(C)noc2-c2ccccc2Cl)c1	i
O=C(NCc1cccnc1)c1ccc2ccccc2n1	i
CSc1ccc2cc(CN(C)CCO)c(-c3ccc(Cl)cc3)nc2c1	28µM*
COc1ccc(NC(=O)C2CC(=O)Nc3nc(N4CCc5ccccc5C4)[nH]c(=O)c32)cc1 (stereo not given)	i
O=c1cc(CSc2nnnn2-c2ccccc2)[nH]n1-c1ccc(F)cc1	i
O=C(Nc1ccc(Cl)c(C(=O)NC2CCCCC2)c1)c1ccncc1	i
O=C(NCC1CCCO1)c1ccc2c(c1)CC(=O)N2Cc1ccccc1 (stereo not given)	i
N#Cc1cccc(CN2CCC3(CC2)COCCN3C(=O)OCc2ccccc2)c1	i
O=C(O)c1ccc(CC2CCN(C(=O)c3ccccc3Cl)C2)cc1 (stereo not given)	i
SMILES	KDM5B inh
CSc1nc(C)c(CCC(=O)Nc2nc(-c3ccc4c(c3)CCO4)cs2)c(C)n1	i
S=C(Nc1cccc2ccccc12)N[C@H]1CO[C@H]2[C@@H]1OC[C@H]2OCc1ccccc1	35µM*
CN(C)C(=O)C1CN(C(=O)COc2ccccc2)CC12CCOCC2 (stereo not given)	i
CC(C)c1nccn1CCCNC(=O)c1ccc(NC2CCC(O)CC2)nc1 (stereo not given)	28µM*
Cc1nn(CC(=O)NCC2CCCO2)c(=O)c2nc(-c3ccccc3)sc12 (stereo not given)	32µM*
O=C(Nc1ccccc1)c1cc2n(n1)CC(c1ccc(Br)cc1)OC2 (stereo not given)	32µM*
CCCN(CC(=O)Nc1ccccc1C)S(=O)(=O)c1cccc2cc(C)cnc12	i
O=C1OC(C(=O)Nc2cccc3ncccc23)Cc2ccccc21 (stereo not given)	i
C#CCNC(=O)[C@@H]1Cc2cn(Cc3cc(C)on3)c3cccc(c23)[C@H](CC(C)C)N1	32µM*
Cc1ccccc1C(CC(=O)Nc1cccc(-c2ccno2)c1)n1cccc1 (stereo not given)	i
COc1ccccc1CC(=O)N(Cc1ccsc1)C1CC1	i
CCCc1ccc(-c2csc(NC(=O)Cn3ncc4ccccc4c3=O)n2)cc1	i
O=C(Nc1ccc(-c2ccccc2)cc1)c1cc(F)c(F)cc1Cl	i
O=C(NCc1cccc(C(F)(F)F)c1)c1ccc2c(c1)CCC2	i
O=C(c1cc(F)ccc1F)N1CC(Oc2cccc(-c3nc(-c4ccccc4)no3)c2)C1	i
CCOc1ccc(OCC)c(NC(=O)c2cc3n(n2)CC(c2ccc(Cl)cc2)OC3)c1 (stereo not given)	14µM*
CC1(COc2ccc3[nH]ccc3c2)COc2ccc(C(=O)N3CC(O)C3)cc2N1 (stereo not given)	35µM*
CCc1ccc(C(=O)CC2OC(=O)c3c2ccc(OC)c3OC)cc1 (stereo not given)	i
CCN(C(=O)C(C)N(C)CC(=O)Nc1cccc(F)c1)C1CCCCC1 (stereo not given)	i
